Bioassay records: PubChem, Broad Institute
Shn3 inh set2: inhibitors of Schnurri-3 3'UTR reporter in osteoblasts. actives 0.52% (n = 360,000). Clone20 osteoblast Shn3 3'UTR firefly luciferase, 24 h. inhibition, % at 12.5 µM;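 active = mean inhibition of at least 75% with every replicate also reaching 75%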
MITF TRPM1 inh: MITF TRPM1 promoter inhibition in SK-MEL-5 cells. inhibition, % at 12.5 µM. AID 488899. SK-MEL-5 TRPM1 promoter luciferase, 24 h. actives 0.83% (n = 330,000);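 active = mean inhibition across replicates of 60% or more, whatever share of single replicates reaches that level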
aSyn UTR inh: 5' untranslated region of α-synuclein, MLPCN primary screen; alpha-synuclein 5'UTR reporter, inhibitor activity; inhibition, % (tested at 7.5 µM); actives 0.82% (n = 300,000); AID 1813; in the data active = inhibition above about 60%;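 note: H4 neuroglioblastoma cells stably carrying SNCA 5'UTR luciferase fusion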
PAX8 reporter: lowers PAX8-driven luciferase in RMG-I cells | RMG-I TPO-luciferase reporter, SteadyGlo, 24 h | inhibition, % at 12.6 µM | actives 1.2% (n = 360,000);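 active = mean replicate inhibition at least 60% with every replicate also reaching 60%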;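 note: luciferase light reporting Pax8 driven TPO promoter activity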
EBV LMP1 NFkB: inhibitors of Epstein-Barr LMP1-induced NF-kappaB reporter; LMP1-induced NF-kappaB luciferase reporter cells, luminescence; inhibition, % at 12.5 µM; actives 0.69% (n = 350,000); in the data active = inhibition above about 41%
Each line names hits and unclear results; the compound was inactive in the other large screens. This is a sample that favours compounds with a hit; in the whole collection about 2.1% have one here.

C[C@H](CO)N1C[C@H](C)[C@H](CN(C)Cc2ccc(-c3ccccc3)cc2)Oc2c(NS(=O)(=O)c3ccc(F)cc3)cccc2C1=O	PAX8 reporter 65 (no result: Shn3 inh set2, MITF TRPM1 inh, aSyn UTR inh, EBV LMP1 NFkB)
COc1ccc2[nH]c3c(N4CCc5ccccc5C4)ncnc3c2c1	none
COc1ccccc1-n1c(COc2ccccc2-c2ccccc2)nnc1SCC(=O)c1c(N)n(C)c(=O)n(C)c1=O	none
CO[C@H]1CN(C)C(=O)c2ccc(NC(=O)Nc3ccccc3F)cc2OC[C@H](C)N(Cc2ccccc2C(=O)O)C[C@@H]1C	none (no result: Shn3 inh set2, MITF TRPM1 inh, aSyn UTR inh, EBV LMP1 NFkB)
CCOC(=O)C1=C(C)N(CCCCCC(=O)O)C(=O)NC1c1ccccc1OS(=O)(=O)c1ccc(C)cc1 (stereo not drawn)	none
CC(C)c1nnc(NC(=O)c2nc(S(=O)(=O)Cc3ccccc3)ncc2Cl)s1	Shn3 inh set2 94.2, MITF TRPM1 inh 82.6
COc1ccc(/C(C)=N/NC(=O)C2C3CCCCC32)c(OC)c1 (stereo not drawn)	none
CSc1ccccc1NC(=O)C(C)N(C)CC(=O)N1CCN(Cc2ccccc2)CC1 (stereo not drawn)	EBV LMP1 NFkB 72.0 (no result: aSyn UTR inh)
COc1ccccc1N1CCN(C(=O)C2CCCN(S(=O)(=O)c3ccc4c(c3)CCCN4C(C)=O)C2)CC1 (stereo not drawn)	Shn3 inh set2 86.6
O=C(CCNS(=O)(=O)c1cccs1)Nc1ccccc1F	none
OC1CCC(NC(=S)Nc2ccc(SC(F)F)cc2)CC1 (stereo not drawn)	none
C/C(=N\Nc1ccc2nncn2n1)c1ccccn1	Shn3 inh set2 90.0, aSyn UTR inh 93.9, PAX8 reporter 63.4 (no result: MITF TRPM1 inh, EBV LMP1 NFkB)
CN(C)CCCN(C(=O)c1ccc2c(c1)CCCC2)c1nc2ccc(Cl)cc2s1	none
Cc1ccc2nc(-c3ccc(NC(=O)CCS(=O)(=O)c4ccccc4)cc3)sc2c1	aSyn UTR inh 62.0
CC(C)(C)C(=O)/C(=C/c1ccncc1)n1cncn1	Shn3 inh set2 97.8, MITF TRPM1 inh 81.6, PAX8 reporter 69.7
COc1ccc([Si](C)(C)[C@H]2[C@H](CCO)O[C@@]3(C(=O)N(C)c4ccccc43)[C@@H]2C)cc1	none (no result: Shn3 inh set2, MITF TRPM1 inh, aSyn UTR inh, EBV LMP1 NFkB)
CC1CCCN(S(=O)(=O)c2ccc(C(=O)Nc3nnc(-c4ccccc4Cl)o3)cc2)C1 (stereo not drawn)	aSyn UTR inh 77.9 (no result: PAX8 reporter)
CSC(=Nc1ccccc1)N=C(SCc1ccccc1)N(C)C	Shn3 inh set2 93.0, MITF TRPM1 inh 115.8, PAX8 reporter 100.5 (no result: aSyn UTR inh)
C[C@@H]1CCCCO[C@H](CN(C)Cc2ccc(Cl)c(Cl)c2)[C@@H](C)CN([C@@H](C)CO)C(=O)c2cc(NC(=O)Nc3ccc(C(F)(F)F)cc3)ccc2O1	PAX8 reporter 94.7 (no result: Shn3 inh set2, MITF TRPM1 inh, aSyn UTR inh, EBV LMP1 NFkB)
CCN(CC)c1ccc(C(=C2C=CC(=[N+](CC)CC)C=C2)c2ccc(N(CC)CC)cc2)cc1	Shn3 inh set2 89, PAX8 reporter 113 (no result: MITF TRPM1 inh, aSyn UTR inh)
COc1cc(-c2noc(C)c2/C=C/c2ccc(OC(C)=O)cc2)cc(OC)c1OC	aSyn UTR inh 95.2, PAX8 reporter 69.3
COc1ccc(NC(=O)/C(Cl)=C(/Cl)S(=O)Cc2ccccc2)cn1 (stereo not drawn)	Shn3 inh set2 97.3, MITF TRPM1 inh 103.8, aSyn UTR inh 120.9, EBV LMP1 NFkB 83.1 (no result: PAX8 reporter)
CCCC#Cc1ccc([C@@H]2[C@@H](CO)N(S(=O)(=O)c3cccc(F)c3)[C@H]2C#N)cc1	none (no result: Shn3 inh set2, MITF TRPM1 inh, aSyn UTR inh, EBV LMP1 NFkB)
O=C(O)c1ccc(N/N=C/c2cccc(F)c2)cc1	none (no result: PAX8 reporter)
COc1ccc(C2CC(c3ccccc3)=NN2C(=S)Nc2ccccc2)cc1 (stereo not drawn)	none
Nc1cc(=O)[nH]c(SCCSc2ccccc2F)n1	aSyn UTR inh 67.4
CCN(c1nc(N)c(C(=O)N=C(N)N)nc1Cl)C(C)C	PAX8 reporter 107.2
CC(C)(C)[Si](C)(C)OC[C@@H]1[C@H]2c3ccccc3O[C@]1(C)NC(=S)N2C(=O)c1ccccc1	PAX8 reporter 95.2 (no result: Shn3 inh set2, MITF TRPM1 inh, aSyn UTR inh, EBV LMP1 NFkB)
CCOC(=O)c1c(CN2CCCCC2)oc2ccc(OC)cc12	none
Cn1c2ccc(Br)cc2c2nnc(SCC(=O)O)nc21	aSyn UTR inh 62
O=c1[nH]c(=O)n([C@H]2C[C@H](O)[C@@H](CO)O2)cc1F	aSyn UTR inh 80.2, EBV LMP1 NFkB 50.0
COc1ccc(Br)cc1CNC(=O)C1CCN(C(=O)N(C)C)CC1	aSyn UTR inh 78
CN1CCN(Cc2cc(COCc3ccccc3)c3cccnc3c2O)CC1	MITF TRPM1 inh 79.2, aSyn UTR inh 99.4, EBV LMP1 NFkB 57.6
CCn1c(SCC#N)nc2ccccc2c1=O	none
CO[C@H]1CN(C)C(=O)c2cc(NC(=O)C3CCCCC3)ccc2OC[C@H](C)N(Cc2nccs2)C[C@H]1C	none (no result: Shn3 inh set2, MITF TRPM1 inh, aSyn UTR inh, EBV LMP1 NFkB)
COc1ccc2c(c1)C(C)=CC(C)(C)N2S(=O)(=O)c1ccc(C)cc1	PAX8 reporter 78.6
N#Cc1nc(COc2ccccc2Cl)oc1NCc1cccnc1	none (no result: PAX8 reporter)
Cc1ccc(N2Cc3ccccc3C2=O)cc1	none
COCCNc1nnc(Cc2ccc(Cl)cc2)c(=O)[nH]1	none
O=C(/C=C/c1cccs1)NNC(=O)c1cccc([N+](=O)[O-])c1	none (no result: aSyn UTR inh)
COc1ccc(NC(=O)c2cc(C)nc3ccccc23)cc1S(=O)(=O)N1CCOCC1	none (no result: aSyn UTR inh)
COC(=O)c1cn(NC(=O)c2cc([N+](=O)[O-])ccc2F)c(=O)c2ccccc12	Shn3 inh set2 93.6, EBV LMP1 NFkB 85.9
O=C(Cc1ccc(-n2c(=O)c3sccc3n(CC(=O)Nc3ccccc3)c2=O)cc1)NCc1ccco1	none
COc1ccc(C=C2c3ccccc3C(=O)c3ccccc32)c(OC)c1	aSyn UTR inh 97.6
Fc1ccc2[nH]c3c(N4CCN(c5ccccc5)CC4)ncnc3c2c1	Shn3 inh set2 88.9, EBV LMP1 NFkB 50.2 (no result: PAX8 reporter)
CC(C)C[C@H](NC(=O)c1nc[nH]c1C(=O)N[C@@H](CCCCNC(=O)OC(C)(C)C)C(=O)OC(C)(C)C)C(=O)OCc1ccccc1	PAX8 reporter 82.1
CCOc1ccccc1NC(=O)CN(C)S(=O)(=O)c1cccc2nsnc12	none (no result: aSyn UTR inh)
C[C@H]1CN([C@@H](C)CO)C(=O)c2c(c3ccccc3n2C)-c2ccccc2CO[C@@H]1CN(C)C(=O)[C@@H](Cc1ccccc1)N(C)C	none (no result: Shn3 inh set2, MITF TRPM1 inh, aSyn UTR inh, EBV LMP1 NFkB)
CC(=O)NC1C(O)OC(CO)C(O)C1O (stereo not drawn)	Shn3 inh set2 97.1, EBV LMP1 NFkB 79.7
CCOc1ccc2c(c1)C(C)=CC(C)(C)N2S(=O)(=O)c1ccc(C)cc1	MITF TRPM1 inh 74.9, aSyn UTR inh 103.2, PAX8 reporter 82.1
COc1ccccc1NC(=O)CN1CCN(CC(=O)Nc2ccc(OCc3ccccc3)cc2)CC1	none (no result: PAX8 reporter)
CC1Sc2ccc(S(=O)(=O)N3CCC(C(=O)NCc4ccc(Cl)cc4)CC3)cc2NC1=O (stereo not drawn)	none
CCCCc1ccc(NC(=O)C(=O)NCCN2CCN(Cc3ccc([N+](=O)[O-])cc3)CC2)cc1	Shn3 inh set2 94
C[C@H]1CN([C@@H](C)CO)C(=O)Cc2cc(NC(=O)Nc3ccc4c(c3)OCO4)ccc2O[C@@H]1CN(C)Cc1ccc(-c2ccccc2)cc1	PAX8 reporter 77.7 (no result: Shn3 inh set2, MITF TRPM1 inh, aSyn UTR inh, EBV LMP1 NFkB)
N#C[C@H]1[C@@H](c2ccc(C#CC3CCCCC3)cc2)[C@H](CO)N1S(=O)(=O)c1ccccc1	none (no result: Shn3 inh set2, MITF TRPM1 inh, aSyn UTR inh, EBV LMP1 NFkB)
COc1ccc(C(C[N+](=O)[O-])C2(c3ccc(OC)c(OC)c3)C(=O)c3ccccc3C2=O)cc1 (stereo not drawn)	Shn3 inh set2 95.3 (no result: PAX8 reporter)
COc1ccc(C(=O)Nc2ccc(OCC(F)(F)C(F)F)c(C(F)(F)F)c2)cc1OC	none (no result: PAX8 reporter)
Cc1cc(O)c(C(=O)/C=C/c2cccc([N+](=O)[O-])c2)c(=O)o1	none (no result: Shn3 inh set2)
CN1CCN(C(=O)C[C@H]2CC[C@@H]3[C@H](COc4ccc(NC(=O)C5CCCCC5)cc4C(=O)N3C)O2)CC1	none (no result: Shn3 inh set2, MITF TRPM1 inh, aSyn UTR inh, EBV LMP1 NFkB)
CC(=O)C1=C(O)CC(c2ccccc2)CC1=NCCc1c(C)[nH]c2ccc(C)cc12 (stereo not drawn)	none (no result: MITF TRPM1 inh)
O=S(=O)(c1ccc(Cl)cc1)N1CCN(Cc2ccc(O)c3ncccc23)CC1	Shn3 inh set2 87.7, MITF TRPM1 inh 64.0, aSyn UTR inh 77.2
CCCSc1nc(N)cc(=O)[nH]1	none (no result: PAX8 reporter)
NC(=O)N/N=C/c1ccc(N2CCOCC2)s1	EBV LMP1 NFkB 48.4
